High-throughput results: PubChem BioAssay, National Center for Advancing Translational Sciences (NCATS)
GAA glycogen – alters human alpha-glucosidase cleavage of glycogen; recombinant GAA, glycogen substrate, Amplex Red glucose oxidase fluorescence; hit rate 0.38% among 300,000; Potency, µM (series often up to 76.4 µM), without a hit: top-dose activity change, negative = inhibition, most hits filed as inhibitors; P10253;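 further: potency means the concentration at half of the fitted maximal effect; 0% = full enzyme reaction and -100% = no-enzyme basal signal; the screen sought inhibitors and activators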
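qHTS, 1536-well; enzyme 4 nM final; cpd up to 77 uM; substrate bovine liver glycogen 30 ug; 50 mM citrate/phosphate pH 5.0, 0.01% Tween-20; 37 C, 40 min; Amplex Red detection 45 min RT; Hill fit → AC50.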
GLA inh pH 4.5 – blocks human alpha-galactosidase A at pH 4.5; purified enzyme, 4-MU-alpha-Gal fluorescence, pH 4.5; activity change, negative = inhibition, % at 105 µM; 230,000 tested, under 10 active; AID 1467;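 further: 0% = full activity with enzyme and -100% = basal without enzyme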
GAA spleen mod – inhibits or activates alpha-glucosidase in human spleen homogenate; human spleen homogenate, 4-MU-alpha-glucoside fluorescence; hit rate 0.006% among 240,000; Potency, µM (series often up to 79.9 µM), for the others: at the top dose activity change, negative = inhibition, usual class: inhibitors;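 further: potency means the concentration at half of the fitted maximal effect; 0% = enzyme with vehicle and -100% = no enzyme basal signal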
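Human spleen homogenate (1 ug) incubated with compounds and 1 mM 4-methylumbelliferyl-alpha-D-glucopyranoside in pH 5.0 citrate/phosphate buffer, 37 C, 40 min. Stopped at pH 10; 4-MU fluorescence (Ex 365/Em 440 nm); AC50 by Hill fit.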
aGal spleen mod – alpha-galactosidase A (human) modulation. AID 2107. hit rate 0.008% among 240,000. Potency, µM (titrated, usually from 80 µM), inactives show top-dose activity change, negative = inhibition, actives largely listed as inhibitors. P06280. human spleen homogenate, 4MU-alpha-Gal fluorescence, 40 min;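 further: potency means the concentration at half of the fitted maximal effect; 0% = enzyme with vehicle and -100% = no enzyme basal signal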
Target sequence (P06280 32-429 limits assumed): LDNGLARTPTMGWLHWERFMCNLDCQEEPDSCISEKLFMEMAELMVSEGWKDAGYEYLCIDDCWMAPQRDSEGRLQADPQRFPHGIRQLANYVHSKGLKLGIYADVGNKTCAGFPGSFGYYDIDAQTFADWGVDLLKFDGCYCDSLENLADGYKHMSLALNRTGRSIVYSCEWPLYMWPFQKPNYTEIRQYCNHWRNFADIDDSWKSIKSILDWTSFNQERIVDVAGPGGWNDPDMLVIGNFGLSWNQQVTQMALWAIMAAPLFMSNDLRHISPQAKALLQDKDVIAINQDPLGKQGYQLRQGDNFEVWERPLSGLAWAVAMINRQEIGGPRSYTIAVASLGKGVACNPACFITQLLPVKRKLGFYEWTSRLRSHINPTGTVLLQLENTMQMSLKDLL
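Human spleen homogenate (1 ug) as enzyme source, 4-methylumbelliferyl-alpha-D-galactopyranoside 1 mM final, citrate/phosphate pH 5.0 with 0.01% Tween-20. Compounds 40 min at 37C, NaOH/glycine stop; fluorescence Ex 365/Em 440, Hill-fit AC50.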
GAA inhib – alpha-glucosidase (human) inhibition | P10253 | purified human GAA, 4-MU-alpha-glucoside fluorescence | Potency, µM (series often up to 76.9 µM), inactives show at the highest dose activity change, negative = inhibition, actives largely listed as inhibitors | hit rate 0.005% among 200,000 | AID 1466;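 further: potency means the concentration at half of the fitted maximal effect; plate controls were uninhibited enzyme wells for no effect and no-enzyme background for full effect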
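qHTS format, compound range up to 77 uM. Human lysosomal enzyme at 4 nM, 400 uM 4-MU glucoside substrate, pH 5.0, 20 min room temperature; fluorescence after alkaline stop gives activity normalized to controls.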
The depositor's hits bear a star; ? = inconclusive; . = no result shown; [ ] = remark or other dose. A selection: hits, their analogues and other compounds. The true share with any hit is near 0.4%. The call rests on the fitted dose curve; in most records, active means well fitted curve in the direction sought with a large enough effect; inconclusive means small, poorly fitted or top-dose-only effect, or another doubt; inactive means no such curve, though single readings can be large; an effect the other way counts as inactive or inconclusive.

SMILES	GAA glycogen	GLA inh pH 4.5	GAA spleen mod	aGal spleen mod	GAA inhib
O=C1NC(=O)/C(=C\c2ccc(O)cc2O)S1	2.8µM*	1	-14%	-3%	?
CN=c1scc(-c2ccc(F)cc2)n1/N=C/c1ccc(O)c(O)c1	5.6µM*	-9	-1%	7%	-9%
COc1ccc2nc(C)cc(SCC(=O)N/N=C/c3ccc(O)c(O)c3)c2c1	7µM*	-7	0%	5%	-12%
CCCN1C(=O)c2[nH]nc(-c3ccccc3O)c2C1c1ccc(OCc2ccccc2)c(OC)c1 (stereo not given)	-16%[76.3 µM]	.	.	.	.
COc1ccc(S(=O)(=O)Nc2ccc(O)c3ccccc23)cc1	9.9µM*	-6	6%	-4%	5%
COc1ccc(Cn2c(C(=O)O)c(CNCc3ccco3)c3ccc(OC)cc32)cc1	-1%[76.3 µM]	.	.	.	.
COc1ccccc1N/N=C/c1c(CO)cnc(C)c1O	3.2µM*	0	11%	19%	5%
CC(C)(C)C1CCC(=O)N(CCOc2ccccc2)CC1 (stereo not given)	-4%[76.3 µM]	.	.	.	.
